Assay [1] in a line: liver-stage malaria parasite load reduction – cell-based, known kinase inhibitor set, luminescence, hepatoma host viability (AID 624392).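 Also: infected cells incubated roughly two days before readout.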 To be noted: Plasmodium liver stage in hepatoma cells, luciferase luminescence, concentration not given here; liver cell % of control: measured here: host liver cell viability; parasite % of control: stronger effect = lower value.
The nature of assay [2]: altered dexamethasone sensitivity, NF-kB reporter, cell-based, luciferase, IL-1B stimulus (AID 624486).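 As to percent of negative control (+Dex): 100% = mean signal of vehicle control wells on the plate.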 To be noted: IL-1B + dexamethasone, luminescence; percent of negative control (+Dex): actives lie on both sides, concentration not given here; z-score: measured here: IL-1B alone, no Dex.
A short description of assay [3]: C. elegans survival during P. aeruginosa infection – whole organism (AID 651566).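 Also: tested at 14 µM; sign flipped so higher z means a lower ratio.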 To be noted: C. elegans killed by P. aeruginosa, survival ratio.
Assay [4] in a line: pro-inflammatory signaling induction in mouse macrophages – cell-based, murine, luminescence (AID 652131). The settings on record: murine macrophage pro-inflammatory reporter, stronger effect = higher value.
Assay [5] addresses Cellular tumor antigen p53 (Homo sapiens) (UniProt P04637). Nature of the assay: GFP-p53 level modulators in HPV16+ cells – imaging, known kinase inhibitor set, EGFP/DsRed ratio (AID 1053116).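 Also: cells exposed to compounds for 24 h at 37 °C before reading.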 The settings on record: GFP-p53 stability, stronger effect = higher value; EGFP object count: measured here: GFP-p53 positive objects count.
A short description of assay [6]: inducers of IRF3 signaling, differentiated THP-1 – cell-based, PMA-stimulated THP-1, luminescence (AID 1053176). To be noted: PMA-differentiated THP-1, IRF3 reporter luminescence; stronger effect = higher value.
Assay [7] can be described thus: MELAS cybrid and Rieske KO viability enhancers – cell-based, MELAS cybrids, Rieske KO mouse fibroblasts, CellTiter-Glo, primary screen (AID 1508586;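 active = mean z-score across replicates of 1.96 or higher in either the MELAS or the Rieske mutant cell line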;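 also: z relative to plate mean and SD of compound and empty wells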). To be noted: low glucose.
Where [8] appears, read: MELAS cybrid survival, CellTiter-Glo 48 h, stronger effect = higher value.
The mark [9] stands for this setting: Rieske KO mouse fibroblast survival, CellTiter-Glo 72 h.

Activity calls are given as the source filed them. Unless noted, no rule for the calls is given here.

Cellular tumor antigen p53 (Homo sapiens), sequence (P04637 whole entry, looked up): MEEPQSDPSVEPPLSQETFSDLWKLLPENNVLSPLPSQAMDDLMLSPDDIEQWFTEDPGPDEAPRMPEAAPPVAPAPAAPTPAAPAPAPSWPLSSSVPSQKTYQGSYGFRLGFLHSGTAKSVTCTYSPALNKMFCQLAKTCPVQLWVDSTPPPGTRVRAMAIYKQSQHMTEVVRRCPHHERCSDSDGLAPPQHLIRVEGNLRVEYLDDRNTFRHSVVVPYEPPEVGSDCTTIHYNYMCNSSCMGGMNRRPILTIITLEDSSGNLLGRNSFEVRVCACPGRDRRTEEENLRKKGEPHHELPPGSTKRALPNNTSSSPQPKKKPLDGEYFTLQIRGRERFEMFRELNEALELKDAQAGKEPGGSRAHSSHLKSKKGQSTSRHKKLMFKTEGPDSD

In assay [1], `O=C1NC(=O)C(N2CCc3ccccc32)=C1c1ccc(Cl)cc1` gave a liver cell % of control of 86.6%. Also, the parasite % of control in assay [1] was 138% (inactive). In addition, in assay [2], the percent of negative control (+Dex) was 74% (inactive). In addition, the z-score in assay [2] was -1.47; in assay [3], -1.35 (inactive); in assay [4] it was -0.315 (inactive); in assay [7] (setting [8]) it was -0.729 (inactive); in assay [7] (setting [9]), 0.357. In assay [5], the EGFP object count came to 4. The EGFP/DsRed ratio in assay [5] is 0.106 (inactive). Moreover, the fraction signal in assay [6] was -0.0285 (inactive).

Turning to `c1ccc(Cc2nc3ccc(Nc4ncnc5ccccc45)cc3[nH]2)cc1`, the liver cell % of control in assay [1] came out at 166%. Besides, the parasite % of control in assay [1] was 15.2% (inactive). In assay [2], the percent of negative control (+Dex) was 83% (inactive). The z-score was -0.365 in assay [2]; 1.34 (inactive) in assay [3]; 4.91 (inactive) in assay [4]; 0.254 (inactive) in assay [7] (setting [8]); -0.299 in assay [7] (setting [9]). The EGFP object count in assay [5] is 5. Also, the EGFP/DsRed ratio in assay [5] was 0.119 (inactive). Further, the fraction signal in assay [6] was -0.007 (inactive).

With `Cc1cc(O)cc(C)c1/C=C/c1cncc(-c2nn[nH]n2)c1`, in assay [1], the liver cell % of control turned out to be 110%. Also, in assay [1], the parasite % of control is 109% (inactive). For the same compound, the percent of negative control (+Dex) in assay [2] is 106% (inactive). In addition, the z-score in assay [2] was -0.05; in assay [3], 0.305 (inactive); in assay [4], 3.53 (inactive); in assay [7] (setting [8]) it was -0.295 (inactive); in assay [7] (setting [9]) it was -0.403. The EGFP object count in assay [5] was found to be 4.5. For the same compound, the EGFP/DsRed ratio in assay [5] is 0.0667 (inactive). In assay [6], the fraction signal is -0.004 (inactive).

In assay [1], `Cc1ccc(C(=O)NC2CC2)cc1-c1ccc2[nH]ncc2c1` displayed a liver cell % of control of 103%. The parasite % of control in assay [1] was 126% (inactive). The percent of negative control (+Dex) in assay [2] was 102% (inactive). Further, the z-score is 0.41 in assay [2]; 0.325 (inactive) in assay [3]; -0.645 (inactive) in assay [4]; -0.239 (inactive) in assay [7] (setting [8]); -0.0886 in assay [7] (setting [9]). The EGFP object count in assay [5] was determined as 3.5. Further, the EGFP/DsRed ratio in assay [5] is 0.141 (inactive). Moreover, in assay [6], the fraction signal is 0.0035 (inactive).

`Cc1ccc(C(=O)NC2CCCCC2)cc1-c1ccc(C(=O)NCC2CC2)cc1` yielded a liver cell % of control in assay [1] of 103%. Moreover, the parasite % of control in assay [1] is 134% (inactive). Further, in assay [2], the percent of negative control (+Dex) is 88.5% (inactive). Further, the z-score is 0.05 in assay [2]; 1.71 (inactive) in assay [3]; 0.167 (inactive) in assay [4]; -0.861 (inactive) in assay [7] (setting [8]); 0.203 in assay [7] (setting [9]). Besides, the EGFP object count in assay [5] was found to be 5.5. Also, in assay [5], the EGFP/DsRed ratio is 0.116 (inactive). Further, the fraction signal in assay [6] is -0.007 (inactive).

For the compound `CCn1c(-c2nonc2N)nc2cnc(Oc3cccc(NC(=O)c4ccc(N(C)C)cc4)c3)cc21`, the liver cell % of control in assay [1] was 88.6%. Moreover, the parasite % of control in assay [1] is 248% (inactive). The percent of negative control (+Dex) in assay [2] was 96% (inactive). The z-score is -0.295 in assay [2]; -0.06 (inactive) in assay [3]; 1.22 (inactive) in assay [4]; 0.0951 (inactive) in assay [7] (setting [8]); 0.0229 in assay [7] (setting [9]). For the same compound, in assay [5], the EGFP object count was determined as 3.5. Moreover, the EGFP/DsRed ratio in assay [5] is 0.117 (inactive). Moreover, the fraction signal in assay [6] is -0.0105 (inactive).

In assay [1], `COc1cc(/C=N/Nc2ncnc3c2cnn3Cc2ccccc2)ccc1O` gave a liver cell % of control of 94.9%. For the same compound, the parasite % of control in assay [1] was 99.3% (inactive). In addition, in assay [2], the percent of negative control (+Dex) was 85% (inactive). The z-score was -0.18 in assay [2]; -0.52 (inactive) in assay [3]; 1.23 (inactive) in assay [4]; 1.43 (inactive) in assay [7] (setting [8]); 0.207 in assay [7] (setting [9]). The EGFP object count in assay [5] was 100. In addition, in assay [5], the EGFP/DsRed ratio was 1.43 (active). Moreover, the fraction signal in assay [6] is 0.0995 (inactive).

In assay [1], `NS(=O)(=O)c1ccc(N=Nc2c(O)[nH]c3ccc(C(=O)NCc4ccncc4)cc23)cc1` displayed a liver cell % of control of 77.7%. Also, the parasite % of control in assay [1] is 86.4% (inactive). The percent of negative control (+Dex) in assay [2] is 95% (inactive). Also, the z-score in assay [2] is -0.595; in assay [3] it was -0.105 (inactive); in assay [4] it was 0.051 (inactive); in assay [7] (setting [8]), -0.207 (inactive); in assay [7] (setting [9]), -0.126. The EGFP object count in assay [5] is 8. The EGFP/DsRed ratio in assay [5] is 0.126 (inactive). For the same compound, the fraction signal in assay [6] was -0.001 (inactive).

Compound `COc1cc2c(cc1Nc1nc(Nc3ccsc3C(N)=O)c3cc[nH]c3n1)N(C(=O)CN(C)C)CCC2(C)C` registered a liver cell % of control in assay [1] of 67.7%. Moreover, the parasite % of control in assay [1] was 290% (inactive). Besides, the percent of negative control (+Dex) in assay [2] was 91% (inactive). Further, the z-score in assay [2] was -0.245; in assay [3], 0.455 (inactive); in assay [4], 2.78 (inactive); in assay [7] (setting [8]), 0.737; in assay [7] (setting [9]), 2.24. Also, in assay [5], the EGFP object count stood at 3.5. In assay [5], the EGFP/DsRed ratio was 0.0546 (inactive). Also, the fraction signal in assay [6] was 0.001 (inactive).

Consider `C[C@@H](Oc1cc(-n2cnc3ccc(OC[C@@H](O)CO)cc32)sc1C(N)=O)c1ccccc1Cl`, for which the liver cell % of control in assay [1] came out at 94.6%. For the same compound, the parasite % of control in assay [1] was 81.9% (inactive). For the same compound, in assay [2], the percent of negative control (+Dex) is 90% (inactive). Also, the z-score in assay [2] was -0.93; in assay [3] it was 0.155 (inactive); in assay [4], -1.41 (inactive); in assay [7] (setting [8]) it was -0.759 (inactive); in assay [7] (setting [9]), 0.965. In assay [5], the EGFP object count came to 5. Further, the EGFP/DsRed ratio in assay [5] was 0.0656 (inactive). Besides, the fraction signal in assay [6] is -0.0045 (inactive).

In assay [1], `Cc1ccc(NC(=O)c2ccnc(N3CCCC3)c2)cc1-c1ccc(C(=O)NCC2CC2)cc1` had a liver cell % of control of 90.4%. Further, in assay [1], the parasite % of control was 91.3% (inactive). In assay [2], the percent of negative control (+Dex) was 104% (inactive). Moreover, the z-score is 0.86 in assay [2]; -0.79 (inactive) in assay [3]; -0.27 (inactive) in assay [4]; -0.285 (inactive) in assay [7] (setting [8]); -0.118 in assay [7] (setting [9]). The EGFP object count in assay [5] turned out to be 6. For the same compound, in assay [5], the EGFP/DsRed ratio is 0.0951 (inactive). In assay [6], the fraction signal was -0.0005 (inactive).

With `CCc1nn2ncccc2c1-c1ccnc(NC2CC2)n1`, the liver cell % of control in assay [1] was 131%. Also, in assay [1], the parasite % of control was 61.2% (inactive). In assay [2], the percent of negative control (+Dex) is 102% (inactive). The z-score in assay [2] was -0.225; in assay [3], 0.555 (inactive); in assay [4] it was -0.174 (inactive); in assay [7] (setting [8]), -0.448 (inactive); in assay [7] (setting [9]) it was -0.208. In addition, the EGFP object count in assay [5] was found to be 3.5. Further, the EGFP/DsRed ratio in assay [5] was 0.117 (inactive). Further, the fraction signal in assay [6] is 0.007 (inactive).

With `CCOc1nccc2c1nc(-c1nonc1N)n2CC`, the liver cell % of control in assay [1] was 107%. Besides, the parasite % of control in assay [1] was 176% (inactive). The percent of negative control (+Dex) in assay [2] is 86% (inactive). The z-score was -0.885 in assay [2]; 0.225 (inactive) in assay [3]; 0.153 (inactive) in assay [4]; -0.642 (inactive) in assay [7] (setting [8]); -0.113 in assay [7] (setting [9]). Further, the EGFP object count in assay [5] is 4.5. Further, the EGFP/DsRed ratio in assay [5] is 0.429 (inactive). Moreover, the fraction signal in assay [6] is 0 (inactive).

`CCn1c(-c2nonc2N)nc2c(C#CC(C)(C)O)ncc(OC3CCNCC3)c21` registered a liver cell % of control in assay [1] of 78%. Moreover, the parasite % of control in assay [1] is 13.9% (active). Besides, the percent of negative control (+Dex) in assay [2] is 89% (inactive). Besides, the z-score was -0.435 in assay [2]; 0.17 (inactive) in assay [3]; 3.47 (inactive) in assay [4]; -0.105 (inactive) in assay [7] (setting [8]); -0.284 in assay [7] (setting [9]). Further, the EGFP object count in assay [5] is 10.5. Besides, in assay [5], the EGFP/DsRed ratio was 0.266 (inactive). The fraction signal in assay [6] is 0.001 (inactive).

For the origin of these results see PubChem BioAssay.
